The source of these data is PubChem BioAssay (EPA / NIEHS).

The structures appear in SMILES notation. Records with an inconclusive call do not appear. More than one record can exist for a structure, and the calls need not agree. Calls of active or inactive are those of the source. Rule for the calls, unless noted: active = hit-call score of the fitted dose curve at least 0.9, where 1 is the maximum; inconclusive = response in the unintended direction; inactive = score below 0.9.

Read-out in test [1]: sulfotransferase 2A1 (SULT2A1), SULT2A1 (gene 6822)
Nature of the test: LTEA_HepaRG_SULT2A1: Life Technologies and Expression Analysis (LTEA) Assay for sulfotransferase 2A1 (SULT2A1) using HepaRG (AID 2283531; active = hit-call score of the fitted dose curve at least 0.9, where 1 is the maximum; inactive = score below 0.9). Particulars: mRNA level, 48 h; actives raise or lower the signal. Put shortly:
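Gene-expression endpoint in a human liver cell line: SULT2A1 mRNA change after 48 h chemical treatment, curves fitted in both directions relative to 0.5% DMSO vehicle. Concentrations spanned eight half-log steps from 100 uM.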

Read-out in test [2]: Transforming Growth Factor (TGFA), TGFA (gene 7039)
Nature of the test: LTEA_HepaRG_TGFA: Life Technologies and Expression Analysis (LTEA) Assay for Transforming Growth Factor (TGFA) using HepaRG (AID 2283532; active = hit-call score of the fitted dose curve at least 0.9, where 1 is the maximum; inactive = score below 0.9). The note with it: mRNA level, 48 h; actives raise or lower the signal. Put shortly: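 HepaRG (human liver line), 48 h exposure, 8 conc. half-log down from 100 uM, 0.5% DMSO vehicle, duplicates; serum-free induction medium. TGFA mRNA by TaqMan qRT-PCR, ACTB/GAPDH/POLR2A normalization; gain/loss fit vs DMSO.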

Read-out in test [3]: Transforming Growth Factor (TGFB1), TGFB1 (gene 7040)
The test is described as follows: LTEA_HepaRG_TGFB1: Life Technologies and Expression Analysis (LTEA) Assay for Transforming Growth Factor (TGFB1) Transporter using HepaRG (AID 2283533; active = hit-call score of the fitted dose curve at least 0.9, where 1 is the maximum; inactive = score below 0.9). The note with it: mRNA level, 48 h; actives raise or lower the signal. Put shortly:
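Eight-point concentration-response (max 100 uM, half-log) in HepaRG under serum-free induction conditions, 48 h. TGFB1 mRNA by qRT-PCR, housekeeping-normalized.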

Read-out in a further test: TIMP1, TIMP1 (gene 7076)
The test is described as follows: LTEA_HepaRG_TIMP1: Life Technologies and Expression Analysis (LTEA) Assay for TIMP1 using HepaRG (AID 2283534; active = hit-call score of the fitted dose curve at least 0.9, where 1 is the maximum; inactive = score below 0.9;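 note: TaqMan qRT-PCR signal normalized to ACTB GAPDH and POLR2A housekeeping genes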). The note with it: mRNA level, 48 h; actives raise or lower the signal. The method, boiled down:
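TIMP1 induction or repression in HepaRG cells after 48 h chemical exposure (eight concentrations, highest 100 uM), assessed by normalized qRT-PCR with bidirectional fitting to DMSO controls.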

Read-out in test [4]: Tumor necrosis factor receptor 1 (TNFRSF1A), TNFRSF1A (gene 7132)
Nature of the test: LTEA_HepaRG_TNFRSF1A: Life Technologies and Expression Analysis (LTEA) Assay for Tumor necrosis factor receptor 1 (TNFRSF1A) using HepaRG (AID 2283535; active = hit-call score of the fitted dose curve at least 0.9, where 1 is the maximum; inactive = score below 0.9). The note with it: mRNA level, 48 h; actives raise or lower the signal. The method, boiled down:
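Assay uses 48 h chemical treatment of differentiated HepaRG monolayers, tested in duplicate at eight concentrations from 100 uM downward in 0.5% DMSO. mRNA is normalized to ACTB, GAPDH and POLR2A, with induction or suppression fitted relative to vehicle.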

Read-out in test [5]: Thyroid Hormone Responsive (THRSP), THRSP (gene 7069)
The test is described as follows: LTEA_HepaRG_THRSP: Life Technologies and Expression Analysis (LTEA) Assay for Thyroid Hormone Responsive (THRSP) using HepaRG (AID 2283536; active = hit-call score of the fitted dose curve at least 0.9, where 1 is the maximum; inactive = score below 0.9). The note with it: mRNA level, 48 h; actives raise or lower the signal. Put shortly: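 mRNA induction or loss relative to 0.5% DMSO vehicle was fitted bidirectionally across an eight-point curve whose highest exposure was 100 uM. Human HepaRG liver cells received chemicals in duplicate over 48 h before RNA extraction.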

Read-out in test [6]: Cellular tumor antigen p53 (Homo sapiens) (UniProt P04637)
The test is described as follows: LTEA_HepaRG_TP53: Life Technologies and Expression Analysis (LTEA) Assay for Tumor Protein P53 (TP53) using HepaRG (AID 2283537; active = hit-call score of the fitted dose curve at least 0.9, where 1 is the maximum; inactive = score below 0.9). Particulars: mRNA level, 48 h; actives raise or lower the signal. The method, boiled down: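 Read-out is TP53 transcript level by microfluidic qRT-PCR, normalised to three housekeeping genes and fitted bidirectionally against DMSO. Human HepaRG cells received compounds for 48 h, highest concentration 100 uM.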

Read-out in test [7]: UDP glucuronosyltransferase (UGT1A1), UGT1A1 (gene 54658)
The test is described as follows: LTEA_HepaRG_UGT1A1: Life Technologies and Expression Analysis (LTEA) Assay for UDP glucuronosyltransferase (UGT1A1) using HepaRG (AID 2283538; active = hit-call score of the fitted dose curve at least 0.9, where 1 is the maximum; inactive = score below 0.9). Particulars: mRNA level, 48 h; actives raise or lower the signal. The method, boiled down:
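Readout is UGT1A1 transcript level by qRT-PCR, normalized to three housekeeping genes, after 48 h chemical treatment of HepaRG cells. Concentrations ran from 100 uM down in half-log steps with 0.5% DMSO, and gain or loss relative to DMSO was fitted.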

Read-out in test [8]: UDP glucuronosyltransferase (UGT1A6), UGT1A6 (gene 54578)
The test is described as follows: LTEA_HepaRG_UGT1A6: Life Technologies and Expression Analysis (LTEA) Assay for UDP glucuronosyltransferase (UGT1A6) using HepaRG (AID 2283539; active = hit-call score of the fitted dose curve at least 0.9, where 1 is the maximum; inactive = score below 0.9). Particulars: mRNA level, 48 h; actives raise or lower the signal. Put shortly:
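Measures mRNA change in HepaRG hepatic cells exposed 48 h to chemicals (eight-point, maximum 100 uM, 0.5% DMSO vehicle) in serum-free induction medium. Expression normalized to endogenous controls; DMSO served as negative control and baseline.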

Read-out in test [9]: X-box binding protein 1 (XBP1), XBP1 (gene 7494)
Nature of the test: LTEA_HepaRG_XBP1: Life Technologies and Expression Analysis (LTEA) Assay for X-box binding protein 1 (XBP1) using HepaRG (AID 2283540; active = hit-call score of the fitted dose curve at least 0.9, where 1 is the maximum; inactive = score below 0.9). The note with it: mRNA level, 48 h; actives raise or lower the signal. The method, boiled down: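 Eight concentrations (half-log, highest 100 uM, 0.5% DMSO) tested in duplicate on HepaRG cells over 48 h in serum-free induction medium; qRT-PCR of XBP1 normalised to ACTB, GAPDH, POLR2A.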

Test [10] in a line: LTEA_HepaRG_LDH_cytotoxicity: Cytotoxicity Assessment in the Life Technologies and Expression Analysis (LTEA) Assay (AID 2283563).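 For AC50: LDH activity released into spent culture medium as a marker of cell death.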 Put shortly:
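Spent-medium LDH after 48 h chemical exposure of HepaRG cells in serum-free induction medium; eight concentrations, half-log dilutions from 100 uM, duplicate wells, fitted upward relative to 0.5% DMSO.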

The nature of test [11]: ATG_XTT_Cytotoxicity: Cytotoxicity Assessment in the Attagene TRANS-FACTORIAL HepG2 Assay (AID 2283584). The method, boiled down:
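24 h chemical exposure of reporter-transfected HepG2; XTT signal loss vs DMSO indicates cytotoxicity.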

Test [12] in a line: TOX21_p53_BLA_p2_viability: Viability Assessment in the Tox21 HCT-116 p53 Agonism Beta-lactamase Assay, Phase 2 (AID 2283591).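 Note: compound exposure lasted 16 h at 37 °C; actives lower the ATP signal meaning cytotoxicity.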 The method, boiled down:
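Cytotoxicity readout: CellTiter-Glo ATP luminescence, 30 min at room temperature, after the beta-lactamase read. Cells were HCT116 exposed 16 h at 37C to compounds pin-transferred at 217-fold dilution from DMSO stocks.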

Test [13] has as its target Cellular tumor antigen p53 (Homo sapiens) (UniProt P04637). The test is described as follows: TOX21_p53_BLA_p2_ratio: Tox21 HCT-116 p53 Agonism Beta-lactamase Assay, Ratio, Phase 2 (AID 2283592). Put shortly:
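Human colon HCT116 cells with an inducible p53 beta-lactamase reporter are exposed to test chemicals for 16 h at 37C. Reporter induction is read as the 460/530 nm emission ratio after CCF4-AM loading, normalized to DMSO.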

Test [14] is described as follows: TOX21_p53_BLA_p3_viability: Viability Assessment in the Tox21 HCT-116 p53 Agonism Beta-lactamase Assay, Phase 3 (AID 2283593).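 Note: cells exposed to compound for 16 h before reading.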 Put shortly:
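Cellular ATP was quantified by CellTiter-Glo luminescence, read after 30 min at room temperature. Beforehand, HCT116 cells (4000/well) received compound 5 h post-seeding, 217-fold diluted from DMSO, then incubated 16 h at 37C.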

The target of test [15] is Cellular tumor antigen p53 (Homo sapiens) (UniProt P04637). The test is described as follows: TOX21_p53_BLA_p3_ratio: Tox21 HCT-116 p53 Agonism Beta-lactamase Assay, Ratio, Phase 3 (AID 2283596). The method, boiled down: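 HCT116 p53-bla cells (4000/well) given compound in DMSO (217-fold dilution) after 5 h, incubated 16 h at 37C. CCF4-AM substrate 2 h at room temperature; 460/530 nm emission ratio, gain fitted against DMSO.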
Cellular tumor antigen p53 (Homo sapiens), sequence (P04637 whole entry, looked up): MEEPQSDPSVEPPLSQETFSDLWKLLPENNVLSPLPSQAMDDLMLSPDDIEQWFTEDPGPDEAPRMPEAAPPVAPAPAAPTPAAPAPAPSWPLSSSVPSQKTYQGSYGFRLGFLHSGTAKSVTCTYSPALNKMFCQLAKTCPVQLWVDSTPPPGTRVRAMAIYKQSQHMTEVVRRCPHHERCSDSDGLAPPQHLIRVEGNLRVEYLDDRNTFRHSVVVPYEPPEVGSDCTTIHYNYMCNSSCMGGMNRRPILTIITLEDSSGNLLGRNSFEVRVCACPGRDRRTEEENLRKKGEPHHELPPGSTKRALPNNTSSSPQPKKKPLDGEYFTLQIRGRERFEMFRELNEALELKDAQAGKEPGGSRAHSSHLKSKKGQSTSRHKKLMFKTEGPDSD

A short description of test [16]: TOX21_p53_BLA_p4_viability: Viability Assessment in the Tox21 HCT-116 p53 Agonism Beta-lactamase Assay, Phase 4 (AID 2283597).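 Note: hits lower the luminescence signal meaning cytotoxicity.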 Put shortly:
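Luminescent ATP readout (CellTiter-Glo, 30 min, room temperature) in the same wells as the p53 bla ratio. HCT116 cells were treated for 16 h at 37C with DMSO-dissolved compounds.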

Test [17] addresses Cellular tumor antigen p53 (Homo sapiens) (UniProt P04637). The test is described as follows: TOX21_p53_BLA_p5_ratio: Tox21 HCT-116 p53 Agonism Beta-lactamase Assay, Ratio, Phase 5 (AID 2283599). Put shortly:
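Beta-lactamase reporter ratio (blue 460 nm over green 530 nm, 405 nm excitation) after 2 h CCF4-AM loading, in HCT-116 cells exposed 16 h at 37 C to compounds pinned at 217-fold dilution. Increases relative to DMSO baseline scored.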

Test [18] can be described thus: TOX21_p53_BLA_p5_viability: Viability Assessment in the Tox21 HCT-116 p53 Agonism Beta-lactamase Assay, Phase 5 (AID 2283600). Put shortly: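 Seeded cells (4000/well) settle 5 h before compound addition. Plates then incubate 16 h at 37C, receive FRET substrate for 2 h, and finally CellTiter-Glo, with luminescence measured after a 30 min room-temperature incubation.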

Test [19] has as its target Cellular tumor antigen p53 (Homo sapiens) (UniProt P04637). The test is described as follows: TOX21_p53_BLA_p4_ratio: Tox21 HCT-116 p53 Agonism Beta-lactamase Assay, Ratio, Phase 4 (AID 2283601). Put shortly:
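Signal is the blue/green (460nm/530nm) ratio of cleaved versus uncleaved CCF4-AM substrate, read after 2 h substrate loading. Cells were HCT116 carrying the p53-responsive beta-lactamase reporter, dosed 16 h at 37C, 5% CO2; CellTiter-Glo measured in parallel.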

With `CC(C)(C)C(O)(CCc1ccc(Cl)cc1)Cn1cncn1` (stereo unspecified), the AC50 was 80.2 µM (active) in test [1]; 50 µM (active) in test [3]; 12.7 µM (active) in test [5]; 71.9 µM (active) in test [6]; 1.32 µM (active) in test [7]; 72 µM (active) in test [10]. In addition, the outcome in test [2] is “inactive”; with TIMP1, TIMP1 (gene 7076), “inactive”; in [4] it was “inactive”; in test [8], “inactive”; in test [9] it was “inactive”; in test [11], “inactive”. For the same molecule, the result in [12], in test [13], in [14], in test [15], in test [16] and in [17] was inactive. Moreover, in [18], the molecule was called inactive.
For the molecule `CNC(=O)Oc1cccc2c1OC(C)(C)C2`, the outcome in test [1] was “inactive”; in [2], “inactive”; in test [3] it was “inactive”; with TIMP1, TIMP1 (gene 7076), “inactive”; in test [4], “inactive”; in test [5], “inactive”. Further, the result in test [6], in test [8], in test [9], in [10], in [12] and in test [13] was inactive. In addition, the molecule was classed as inactive in [14], in [15], in test [17] and in [18]. Besides, in [7], the concentration at half-maximal activity (AC50) was 3.38 µM (active).
Consider `N#CC(Br)(Br)C(N)=O`, for which the outcome in test [1] was “inactive”; in test [2], “inactive”; with TIMP1, TIMP1 (gene 7076), “inactive”; in [4] it was “inactive”; in test [5], “inactive”; in test [6] it was “inactive”. Further, the result in test [7], in test [8], in test [9], in test [10], in test [11] and in test [13] was inactive. Also, the call in test [14], in [15] and in test [18] was inactive. Further, the concentration at half-maximal activity (AC50) in [16] is 70.2 µM (active).
As to `Cc1cccc(N)c1N`, the outcome in [1] is “inactive”; in test [2], “inactive”; in test [3] it was “inactive”; with TIMP1, TIMP1 (gene 7076) it was “inactive”; in [6] it was “inactive”; in test [8] it was “inactive”. Further, the result in test [10], in test [12], in test [13], in test [14], in [15] and in test [16] was inactive. Also, the outcome in test [17] and in [18] was inactive. The half-maximal activity concentration (AC50) in [5] is 32.3 µM (active); in [7], 17.2 µM (active); in test [9], 50 µM (active); in test [16], 26.8 µM (active).
Regarding `O=P(OCCCl)(OCCCl)OCCCl`, the outcome in [1] was “inactive”; in [2], “inactive”; with TIMP1, TIMP1 (gene 7076) it was “inactive”; in test [4], “inactive”; in test [5] it was “inactive”; in test [6] it was “inactive”. Besides, the molecule was classed as inactive in test [7], in test [8], in test [9], in test [10], in test [11] and in test [12]. The result in test [13], in test [14], in test [15], in test [16], in [17] and in test [18] was inactive. In test [19], the result was inactive.
As for `CCOc1cccc(C2(N3CCN(c4ccccc4)CC3)CCC(C)CC2)c1` (stereo unspecified), the outcome in [1] was “inactive”; in test [2], “inactive”; in [3], “inactive”; with TIMP1, TIMP1 (gene 7076), “inactive”; in test [4], “inactive”; in [5], “inactive”. Further, the molecule was classed as inactive in [6], in test [8], in [9], in test [10] and in test [15]. In test [7], the AC50 is 43.5 µM (active).

For orientation: AC50 means the midpoint of the concentration-response curve, whichever way the signal moves.
